A selection: hits, their analogues and other compounds. The true share with any hit is near 9.8%.
HPGD inh – inhibitors of human 15-hydroxyprostaglandin dehydrogenase (HPGD); Potency, µM, usual class: inhibitors; 4.3% of 150,000 active; purified HPGD, NADH fluorescence kinetic, PGE2 substrate; P15428; active means well fitted inhibition curve with a large enough effect, not every such curve was filed as active; inconclusive means small, poorly fitted or top-dose-only effect, or another doubt; inactive means no such curve, though single readings can be large or run the other way
Target sequence (P15428 whole entry, looked up): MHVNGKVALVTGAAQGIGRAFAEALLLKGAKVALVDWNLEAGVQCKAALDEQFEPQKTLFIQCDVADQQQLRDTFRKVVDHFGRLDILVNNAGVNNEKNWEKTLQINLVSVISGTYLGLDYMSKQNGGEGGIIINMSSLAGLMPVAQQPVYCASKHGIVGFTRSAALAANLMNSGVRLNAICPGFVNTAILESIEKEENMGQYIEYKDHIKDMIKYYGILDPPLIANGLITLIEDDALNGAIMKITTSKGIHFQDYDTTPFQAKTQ
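20 nM HPGD preincubated 15 min at room temperature with compound in 50 mM Tris-HCl pH 8, 0.01% Tween 20. Started with 1 mM NAD+ and 30 uM prostaglandin E2; NADH fluorescence (360/450 nm) read 5 times over 30-s intervals, last minus first.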
CBFb RUNX1 block – inhibitors of human CBF-beta and RUNX1 interaction; AlphaScreen CBFb-His/RUNX1-biotin binding, biochemical; 230,000 tested, under 10 active; Potency, µM (titrated, usually from 59.8 µM), most hits filed as inhibitors; Q01196+Q13951
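Proteins preincubated together for 20 min at RT before compound addition; 15 min later, nickel and streptavidin beads were added and left 90 min prior to AlphaScreen measurement.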
HTT ATP protect – protects HTT-Q103 PC12 cells, measured by ATP; PC12 HTT-Q103 induced, cytoprotection, ATP luminescence, 40 h; Potency, µM (doses to about 56.4 µM), usual class: activators; 0.14% of 230,000 active; AID 1471; further: nearly all actives have a fitted effect of over 45% in size
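Readout: ATPlite luminescence (ATP level). Model: stable PC12, inducible Htt exon1 Q103-GFP. Inducer: tebufenozide, 100 nM final. Compounds: dose series. No G418 in medium.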
KDM4E inh – inhibitors of human JMJD2E histone demethylase. JMJD2E catalytic domain, FDH-coupled NADH fluorescence (FDH is formaldehyde dehydrogenase). Potency, µM (series often up to 57.1 µM), most hits filed as inhibitors. 1.6% of 230,000 active. AID 2147; active means well fitted inhibition curve with a large enough effect, not every such curve was filed as active; inconclusive means small, poorly fitted or top-dose-only effect, or another doubt; inactive means no such curve, though single readings can be large or run the other way; further: nearly all actives have a fitted effect of over 50% in size
ALDH1A1 block – ALDH1A1 (human) enzyme inhibition | P00352 | Purified ALDH1A1, NADH fluorescence, propionaldehyde substrate | Potency, µM (doses to about 75.3 µM), usual class: inhibitors | 7.3% of 220,000 active; active means well fitted inhibition curve with a large enough effect, not every such curve was filed as active; inconclusive means small, poorly fitted or top-dose-only effect, or another doubt; inactive means no such curve, though single readings can be large or run the other way
HTT aggregate – inhibitors of mutant huntingtin aggregate formation in PC12 cells; 1.1% of 220,000 active; PC12 HttQ103-GFP aggregates, Acumen cytometry, 40 h; Potency, µM (titrated, usually from 46.1 µM), most hits filed as inhibitors; further: nearly all actives have a fitted effect of over 60% in size
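Huntingtin Q103 exon 1–GFP aggregates in induced PC12 cells (100 nM tebufenozide) were quantified by cytometry from lysates, with compounds dosed in titration.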
A number is an active result; - = inactive; ? = inconclusive; . = not tested or not shown; [ ] = another dose, or the depositor's remark. Unless noted, the call rests on the fitted dose curve; in most records, active means well fitted curve in the direction sought with a large enough effect; inconclusive means small, poorly fitted or top-dose-only effect, or another doubt; inactive means no such curve, though single readings can be large; an effect the other way counts as inactive or inconclusive.

SMILES	HPGD inh	CBFb RUNX1 block	HTT ATP protect	KDM4E inh	ALDH1A1 block	HTT aggregate
O=C(CCCCCn1c(=O)[nH]c2ccsc2c1=O)N1CCCCC1	14.1µM	-	-[10 µM]	-	-	-
CCCc1cc(=O)oc2cc(C)cc(O)c12	-	-	-[10 µM]	-	8.9µM	?
Nc1ccc([N+](=O)[O-])cc1C(=O)NNC(=O)c1ccco1	.	-	-[10 µM]	-	.	-[9.22 µM]
CC(=O)N1N=C(c2ccccc2)OC1c1ccc([N+](=O)[O-])s1 (configuration not stated)	.	-	-	14µM	?	?
O=c1c2ccccc2c(C=NCCO)c(O)n1-c1ccccc1	-	-	-[0.074 µM]	-	-	-
C/C(=N\NC(=O)C(N)=O)c1ccc(Br)cc1	-	-	.	-	-	-
O=S(=O)(NC1CCCC1)c1ccc(S(=O)(=O)N2CCc3ccccc32)cc1	-	-	-[10 µM]	-	31.6µM	11.2µM
COCCNC(=O)/C(C#N)=C1\N=C(N)c2ccccc21	14µM	-	-[10 µM]	-	?	?
CC(=O)c1c(C)[nH]c(C(=O)OCc2ccccc2)c1C	-	-	-[10 µM]	-	-	-
NNC(=O)CCn1c2ccccc2c2ccccc21	.	-	-[10 µM]	-	-	-[9.22 µM]
CC(C)c1nc(=S)c2ccccc2[nH]1	?	-	-	-	14µM	-
COc1ccccc1N1CSC2=C(C#N)C(c3ccc(SC)cc3)CC(=O)N2C1 (configuration not stated)	8.9µM	-	-	22µM	8.9µM	-
CSc1nsc(N/N=C/c2ccc3c(c2)OCO3)c1C#N	.	-	-	?	-	-
C=CCn1c(C)c(C(C)=O)c(N2CCCC2)nc1=S	-	-	-	-	-	-
Cc1sc(N/N=C/c2cc([N+](=O)[O-])ccc2O)nc1-c1ccccc1	.	-	-	-	-	-[9.22 µM]
CN(Cc1ccncc1)C1CC(=O)N(c2ccc(Cl)cc2)C1=O (configuration not stated)	-	-	-[10 µM]	-	-	-
O=C(N/N=C/C1CC=CCC1)c1ccc(O)cc1O (configuration not stated)	-	-	-[10 µM]	-	?	-
COc1cccc(SCC2CSc3nc4ccccc4c(=O)n32)c1 (configuration not stated)	.	-	-	-	-	-
CC(=O)NC(c1ccc(C)cc1)c1cc([N+](=O)[O-])c2cccnc2c1O (configuration not stated)	.	?	-[10 µM]	?	-	?
COC(=O)/C=C/c1ccc(-n2cncn2)cc1	.	-	-	-	-	-
Cc1nnc(NC(=O)CSc2nnc(Cc3cccn3C)n2C)s1	-	-	-	-	22µM	-
O=[N+]([O-])c1ccc(O)c(Nc2ncnc3ccc(Br)cc23)c1	.	-	-	-	?	31.6µM
Cc1ccc(CNC(=O)CCC2CCCN(C(=O)c3ccc4c(c3)OCO4)C2)o1 (configuration not stated)	.	-	-	-	16µM	?
Cc1cn([C@H]2C[C@H](N=[N+]=[N-])[C@H](CO)O2)c(=O)[nH]c1=O	-	.	?	.	-[13.5 µM]	-
Fc1c(F)c(F)c(/C=N/NC(=S)Nc2cccnc2)c(F)c1F	.	-	-[10 µM]	-	?	-
SMILES	HPGD inh	CBFb RUNX1 block	HTT ATP protect	KDM4E inh	ALDH1A1 block	HTT aggregate
Cc1cc(C)c2nc(C(F)(F)F)c(C#N)c(N)c2c1	-	-	-[10 µM]	-	-	5.62µM
CCOC(=O)C1=C(CC)Nc2ccccc2N=C1NC(=O)Nc1ccc(Cl)c(Cl)c1	-	-	-	-	-	-
COc1cccc(/C=N/NC(=S)NCc2ccco2)c1OC	.	-	-[10 µM]	?	.	-[9.22 µM]
CCOC(=O)C1CCCN(C(=O)CN2CCN(Cc3ccc(Cl)cc3)C2=O)C1 (configuration not stated)	-	-	-	-	-	-
O=C(O)C12CC3CC(C1)CC(n1ncc(N4CCN(c5ccccc5)CC4)c(Cl)c1=O)(C3)C2	-	-	-[10 µM]	-	7.1µM	-
COc1ccc(-n2c(CN3CCC(C(N)=O)CC3)nc3ccc([N+](=O)[O-])cc3c2=O)c(OC)c1	.	-	-	?	9.46µM	-
CCSc1nc(O)cc(=O)n1CC	.	-	.	-	-	-

Screening data as filed in PubChem.
